Experimental findings from ChEMBL document CHEMBL2218924, “A broad activity screen in support of a chemogenomic map for kinase signalling research and drug discovery” (Biochem J, 2013) are described below.

In test [1] the target is T1, Muscle, skeletal receptor tyrosine-protein kinase (Homo sapiens) (UniProt O15146).
T1 sequence (whole entry): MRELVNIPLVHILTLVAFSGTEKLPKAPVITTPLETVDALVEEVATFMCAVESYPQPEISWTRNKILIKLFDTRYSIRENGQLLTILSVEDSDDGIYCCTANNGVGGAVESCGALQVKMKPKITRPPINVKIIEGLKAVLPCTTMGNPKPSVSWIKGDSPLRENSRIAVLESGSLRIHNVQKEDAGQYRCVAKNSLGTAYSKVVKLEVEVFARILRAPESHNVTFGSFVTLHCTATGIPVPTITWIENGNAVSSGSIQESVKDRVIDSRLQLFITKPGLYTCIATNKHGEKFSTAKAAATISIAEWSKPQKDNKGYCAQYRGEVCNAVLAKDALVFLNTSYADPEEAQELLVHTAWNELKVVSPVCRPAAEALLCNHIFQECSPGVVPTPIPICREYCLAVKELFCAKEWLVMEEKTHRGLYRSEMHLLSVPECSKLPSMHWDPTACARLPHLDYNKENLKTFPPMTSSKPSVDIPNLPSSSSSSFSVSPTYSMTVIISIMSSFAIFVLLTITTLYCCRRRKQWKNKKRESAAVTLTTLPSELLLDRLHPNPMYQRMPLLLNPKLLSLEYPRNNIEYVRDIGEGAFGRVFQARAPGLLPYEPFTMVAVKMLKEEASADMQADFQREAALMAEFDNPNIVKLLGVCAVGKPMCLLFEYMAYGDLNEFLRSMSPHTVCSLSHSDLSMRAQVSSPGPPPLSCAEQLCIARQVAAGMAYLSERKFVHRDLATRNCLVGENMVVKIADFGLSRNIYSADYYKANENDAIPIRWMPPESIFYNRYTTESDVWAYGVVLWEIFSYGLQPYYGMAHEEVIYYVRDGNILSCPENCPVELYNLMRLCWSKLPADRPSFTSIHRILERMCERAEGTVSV
To be noted: at 1 µM.

Test [2] addresses T1, Muscle, skeletal receptor tyrosine-protein kinase (Homo sapiens). To be noted: at 10 µM.
Test [3] addresses T2, Serine/threonine-protein kinase Nek11 (Homo sapiens) (UniProt Q8NG66).
T2 sequence (whole entry): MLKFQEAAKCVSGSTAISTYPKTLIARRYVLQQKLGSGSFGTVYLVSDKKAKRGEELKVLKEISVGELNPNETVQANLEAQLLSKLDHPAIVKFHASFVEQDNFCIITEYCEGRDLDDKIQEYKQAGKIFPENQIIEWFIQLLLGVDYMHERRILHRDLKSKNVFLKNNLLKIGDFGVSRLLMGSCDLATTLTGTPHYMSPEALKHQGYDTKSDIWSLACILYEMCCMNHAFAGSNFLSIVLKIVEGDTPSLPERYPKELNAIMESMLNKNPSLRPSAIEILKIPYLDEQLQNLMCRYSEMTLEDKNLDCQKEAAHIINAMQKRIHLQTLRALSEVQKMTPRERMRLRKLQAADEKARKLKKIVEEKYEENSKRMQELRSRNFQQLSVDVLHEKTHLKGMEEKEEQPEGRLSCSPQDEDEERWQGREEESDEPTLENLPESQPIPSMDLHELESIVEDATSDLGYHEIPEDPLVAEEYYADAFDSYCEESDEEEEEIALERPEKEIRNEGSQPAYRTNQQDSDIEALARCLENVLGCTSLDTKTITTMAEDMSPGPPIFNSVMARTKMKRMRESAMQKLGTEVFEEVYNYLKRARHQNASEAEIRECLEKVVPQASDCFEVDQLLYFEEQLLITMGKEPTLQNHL
To be noted: at 1 µM.

Test [4] has as its target T2, Serine/threonine-protein kinase Nek11 (Homo sapiens). The settings on record: at 10 µM.
Test [5] has as its target T3, Serine/threonine-protein kinase Nek2 (Homo sapiens) (UniProt P51955).
T3 sequence (whole entry): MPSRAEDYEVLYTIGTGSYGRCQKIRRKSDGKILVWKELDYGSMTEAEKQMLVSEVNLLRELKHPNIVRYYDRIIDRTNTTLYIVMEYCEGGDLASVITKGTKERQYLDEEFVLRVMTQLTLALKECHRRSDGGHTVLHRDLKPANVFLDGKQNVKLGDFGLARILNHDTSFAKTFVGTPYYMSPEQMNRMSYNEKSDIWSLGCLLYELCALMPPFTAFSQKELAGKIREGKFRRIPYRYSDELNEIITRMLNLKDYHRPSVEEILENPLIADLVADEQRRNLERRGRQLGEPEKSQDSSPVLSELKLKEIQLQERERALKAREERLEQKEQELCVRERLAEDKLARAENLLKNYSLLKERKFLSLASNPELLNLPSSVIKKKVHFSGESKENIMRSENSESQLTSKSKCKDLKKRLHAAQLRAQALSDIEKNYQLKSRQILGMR
To be noted: at 10 µM.

For test [6], the target named is T4, Serine/threonine-protein kinase Nek3 (Homo sapiens) (UniProt P51956).
T4 sequence (whole entry): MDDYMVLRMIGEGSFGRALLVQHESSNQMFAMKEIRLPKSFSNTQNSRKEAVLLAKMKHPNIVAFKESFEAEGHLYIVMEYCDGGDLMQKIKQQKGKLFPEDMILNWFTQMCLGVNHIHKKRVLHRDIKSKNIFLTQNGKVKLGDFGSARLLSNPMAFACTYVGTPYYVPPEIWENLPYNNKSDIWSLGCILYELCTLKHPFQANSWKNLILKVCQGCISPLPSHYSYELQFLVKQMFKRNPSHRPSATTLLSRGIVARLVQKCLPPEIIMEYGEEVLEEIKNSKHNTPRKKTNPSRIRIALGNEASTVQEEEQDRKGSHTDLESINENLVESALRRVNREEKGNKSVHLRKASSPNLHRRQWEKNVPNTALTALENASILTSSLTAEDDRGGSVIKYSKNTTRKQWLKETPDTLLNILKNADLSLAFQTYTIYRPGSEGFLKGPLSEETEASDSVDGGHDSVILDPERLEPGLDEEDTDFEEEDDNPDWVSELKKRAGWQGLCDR
To be noted: at 1 µM.

Test [7] addresses T4, Serine/threonine-protein kinase Nek3 (Homo sapiens). The settings on record: at 10 µM.
The target of test [8] is Serine/threonine-protein kinase tousled-like 2 (Homo sapiens) (UniProt Q86UE8). The settings on record: at 1 µM.
Chain of Serine/threonine-protein kinase tousled-like 2 (Homo sapiens) (Q86UE8 whole entry, looked up): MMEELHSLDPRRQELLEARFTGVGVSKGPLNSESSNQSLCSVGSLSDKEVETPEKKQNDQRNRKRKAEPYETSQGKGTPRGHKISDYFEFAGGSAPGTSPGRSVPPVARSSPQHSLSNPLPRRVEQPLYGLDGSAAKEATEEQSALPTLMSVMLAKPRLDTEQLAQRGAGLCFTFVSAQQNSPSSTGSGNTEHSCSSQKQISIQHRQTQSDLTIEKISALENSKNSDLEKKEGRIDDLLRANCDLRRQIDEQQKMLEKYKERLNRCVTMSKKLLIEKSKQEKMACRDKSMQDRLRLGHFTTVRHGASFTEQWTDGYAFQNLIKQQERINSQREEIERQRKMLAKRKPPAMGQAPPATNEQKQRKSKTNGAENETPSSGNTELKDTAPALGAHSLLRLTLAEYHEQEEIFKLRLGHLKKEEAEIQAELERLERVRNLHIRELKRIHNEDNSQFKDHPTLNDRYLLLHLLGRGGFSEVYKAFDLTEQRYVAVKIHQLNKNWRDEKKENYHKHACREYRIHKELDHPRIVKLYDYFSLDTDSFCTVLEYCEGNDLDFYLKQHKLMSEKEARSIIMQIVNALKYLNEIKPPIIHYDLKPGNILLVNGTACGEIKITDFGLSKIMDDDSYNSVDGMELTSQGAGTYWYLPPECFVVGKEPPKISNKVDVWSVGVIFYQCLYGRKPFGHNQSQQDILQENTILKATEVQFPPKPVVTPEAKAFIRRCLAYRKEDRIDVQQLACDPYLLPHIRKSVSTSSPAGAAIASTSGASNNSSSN
Test [9] has the same target. To be noted: at 10 µM.
Test [10] has as its target T5, Testis-specific serine/threonine-protein kinase 1 (Homo sapiens) (UniProt Q9BXA7).
T5 sequence (whole entry): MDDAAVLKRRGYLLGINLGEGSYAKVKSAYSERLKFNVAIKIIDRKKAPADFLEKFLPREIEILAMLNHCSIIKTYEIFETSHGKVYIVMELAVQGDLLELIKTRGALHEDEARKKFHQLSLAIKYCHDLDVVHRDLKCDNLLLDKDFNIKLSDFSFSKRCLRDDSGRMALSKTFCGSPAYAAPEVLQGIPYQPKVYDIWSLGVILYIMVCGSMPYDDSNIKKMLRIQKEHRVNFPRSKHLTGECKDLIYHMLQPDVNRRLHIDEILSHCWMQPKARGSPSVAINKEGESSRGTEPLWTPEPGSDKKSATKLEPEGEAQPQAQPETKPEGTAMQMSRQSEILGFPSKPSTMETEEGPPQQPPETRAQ
To be noted: at 1 µM.

The target of test [11] is T5, Testis-specific serine/threonine-protein kinase 1 (Homo sapiens). The settings on record: at 10 µM.
Test [12] has as its target T6, Testis-specific serine/threonine-protein kinase 2 (Homo sapiens) (UniProt Q96PF2).
T6 sequence (whole entry): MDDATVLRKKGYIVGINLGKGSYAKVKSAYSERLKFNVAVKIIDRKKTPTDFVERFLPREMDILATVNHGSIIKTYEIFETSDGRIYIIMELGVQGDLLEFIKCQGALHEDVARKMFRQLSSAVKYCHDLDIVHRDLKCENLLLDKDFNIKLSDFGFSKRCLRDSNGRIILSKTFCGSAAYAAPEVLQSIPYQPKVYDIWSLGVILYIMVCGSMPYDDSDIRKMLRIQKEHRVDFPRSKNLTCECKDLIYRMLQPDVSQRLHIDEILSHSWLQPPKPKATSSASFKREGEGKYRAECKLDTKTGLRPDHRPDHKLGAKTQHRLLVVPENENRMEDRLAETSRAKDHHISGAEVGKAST
The settings on record: at 10 µM.

Test [13] has as its target T7, Tyrosine-protein kinase Tec (Homo sapiens) (UniProt P42680).
T7 sequence (whole entry): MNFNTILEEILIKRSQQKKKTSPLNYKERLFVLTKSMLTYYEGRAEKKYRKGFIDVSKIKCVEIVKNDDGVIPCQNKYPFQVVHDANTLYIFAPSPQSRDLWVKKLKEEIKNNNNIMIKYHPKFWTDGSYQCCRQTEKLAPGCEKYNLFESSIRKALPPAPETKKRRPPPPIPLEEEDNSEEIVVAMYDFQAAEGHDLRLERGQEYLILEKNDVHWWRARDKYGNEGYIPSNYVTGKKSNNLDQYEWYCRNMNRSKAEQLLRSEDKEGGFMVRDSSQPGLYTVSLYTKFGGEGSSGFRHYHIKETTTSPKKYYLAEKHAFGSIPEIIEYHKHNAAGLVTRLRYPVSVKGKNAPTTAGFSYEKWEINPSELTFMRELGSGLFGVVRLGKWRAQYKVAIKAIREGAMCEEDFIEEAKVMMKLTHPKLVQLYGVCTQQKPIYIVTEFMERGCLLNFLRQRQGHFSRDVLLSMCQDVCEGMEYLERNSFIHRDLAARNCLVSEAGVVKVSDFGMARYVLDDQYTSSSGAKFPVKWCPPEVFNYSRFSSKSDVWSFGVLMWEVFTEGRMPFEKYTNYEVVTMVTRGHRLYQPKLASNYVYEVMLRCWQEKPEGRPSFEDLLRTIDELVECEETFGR
The settings on record: at 1 µM.

Test [14] addresses T7, Tyrosine-protein kinase Tec (Homo sapiens). The settings on record: at 10 µM.
For test [15], the target named is Angiopoietin-1 receptor (Homo sapiens) (UniProt Q02763). To be noted: at 1 µM.
Chain of Angiopoietin-1 receptor (Homo sapiens) (Q02763 whole entry): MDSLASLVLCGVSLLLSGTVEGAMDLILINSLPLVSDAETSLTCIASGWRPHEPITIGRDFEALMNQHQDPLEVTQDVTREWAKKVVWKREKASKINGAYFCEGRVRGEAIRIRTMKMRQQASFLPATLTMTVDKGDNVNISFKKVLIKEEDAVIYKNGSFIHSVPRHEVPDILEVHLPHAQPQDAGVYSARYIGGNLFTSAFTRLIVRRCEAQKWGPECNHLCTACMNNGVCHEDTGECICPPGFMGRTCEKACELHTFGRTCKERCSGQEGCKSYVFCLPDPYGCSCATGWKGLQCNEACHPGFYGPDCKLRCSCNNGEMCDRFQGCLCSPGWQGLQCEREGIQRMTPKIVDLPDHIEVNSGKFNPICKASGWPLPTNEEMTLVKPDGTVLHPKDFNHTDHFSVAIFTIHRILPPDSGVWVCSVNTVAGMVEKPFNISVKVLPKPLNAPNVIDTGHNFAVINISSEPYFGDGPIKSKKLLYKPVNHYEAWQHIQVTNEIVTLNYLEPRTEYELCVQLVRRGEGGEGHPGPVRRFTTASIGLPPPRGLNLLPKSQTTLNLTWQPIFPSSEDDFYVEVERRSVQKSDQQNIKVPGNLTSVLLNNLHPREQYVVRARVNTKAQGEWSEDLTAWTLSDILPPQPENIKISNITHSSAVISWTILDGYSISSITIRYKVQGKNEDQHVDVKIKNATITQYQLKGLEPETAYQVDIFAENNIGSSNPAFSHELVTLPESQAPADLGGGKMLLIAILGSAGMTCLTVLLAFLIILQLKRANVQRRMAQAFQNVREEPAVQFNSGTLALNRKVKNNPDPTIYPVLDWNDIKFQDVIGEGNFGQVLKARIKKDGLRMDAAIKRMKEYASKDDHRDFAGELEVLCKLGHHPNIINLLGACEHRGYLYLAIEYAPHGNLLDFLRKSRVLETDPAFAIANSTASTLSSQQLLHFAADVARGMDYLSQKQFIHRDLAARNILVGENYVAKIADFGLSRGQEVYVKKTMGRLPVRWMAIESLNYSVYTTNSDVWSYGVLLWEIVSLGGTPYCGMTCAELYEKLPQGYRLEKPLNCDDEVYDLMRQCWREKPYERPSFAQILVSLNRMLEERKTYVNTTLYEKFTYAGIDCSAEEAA
Test [16] has the same target. To be noted: at 10 µM.
Test [17] concerns the target High affinity nerve growth factor receptor (Homo sapiens) (UniProt P04629). To be noted: at 1 µM.
Test [18] has the same target. To be noted: at 10 µM.
For test [19], the target named is BDNF/NT-3 growth factors receptor (Homo sapiens) (UniProt Q16620). The settings on record: at 1 µM.
Chain of BDNF/NT-3 growth factors receptor (Homo sapiens) (Q16620 32-822 limits assumed): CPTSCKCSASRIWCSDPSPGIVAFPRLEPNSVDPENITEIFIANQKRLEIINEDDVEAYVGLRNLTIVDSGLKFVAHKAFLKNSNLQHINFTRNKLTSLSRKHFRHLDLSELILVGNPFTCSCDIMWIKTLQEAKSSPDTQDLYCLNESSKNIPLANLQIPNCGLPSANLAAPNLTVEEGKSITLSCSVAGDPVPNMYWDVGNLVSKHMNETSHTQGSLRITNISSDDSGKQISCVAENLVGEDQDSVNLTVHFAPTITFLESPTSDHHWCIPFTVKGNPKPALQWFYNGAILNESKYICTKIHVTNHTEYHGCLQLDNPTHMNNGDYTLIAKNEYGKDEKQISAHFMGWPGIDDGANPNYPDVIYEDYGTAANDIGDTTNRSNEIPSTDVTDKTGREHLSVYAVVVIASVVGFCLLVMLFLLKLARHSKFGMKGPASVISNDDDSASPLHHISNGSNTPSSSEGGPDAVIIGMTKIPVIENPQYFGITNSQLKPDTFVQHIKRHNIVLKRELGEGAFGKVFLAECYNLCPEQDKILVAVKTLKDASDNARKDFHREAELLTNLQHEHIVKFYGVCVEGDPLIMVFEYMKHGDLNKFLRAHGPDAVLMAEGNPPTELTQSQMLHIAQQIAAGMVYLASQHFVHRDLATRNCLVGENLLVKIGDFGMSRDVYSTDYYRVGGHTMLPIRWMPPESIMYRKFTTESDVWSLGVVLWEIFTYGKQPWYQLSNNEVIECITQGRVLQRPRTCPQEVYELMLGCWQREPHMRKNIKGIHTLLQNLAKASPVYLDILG
The target in test [20] is T3, Serine/threonine-protein kinase Nek2 (Homo sapiens). The settings on record: at 1 µM.

Molecules are shown by their SMILES.

For orientation: residual activity means the signal under treatment as a percentage of the control signal.

Chain of High affinity nerve growth factor receptor (Homo sapiens) (P04629 33-796 limits assumed): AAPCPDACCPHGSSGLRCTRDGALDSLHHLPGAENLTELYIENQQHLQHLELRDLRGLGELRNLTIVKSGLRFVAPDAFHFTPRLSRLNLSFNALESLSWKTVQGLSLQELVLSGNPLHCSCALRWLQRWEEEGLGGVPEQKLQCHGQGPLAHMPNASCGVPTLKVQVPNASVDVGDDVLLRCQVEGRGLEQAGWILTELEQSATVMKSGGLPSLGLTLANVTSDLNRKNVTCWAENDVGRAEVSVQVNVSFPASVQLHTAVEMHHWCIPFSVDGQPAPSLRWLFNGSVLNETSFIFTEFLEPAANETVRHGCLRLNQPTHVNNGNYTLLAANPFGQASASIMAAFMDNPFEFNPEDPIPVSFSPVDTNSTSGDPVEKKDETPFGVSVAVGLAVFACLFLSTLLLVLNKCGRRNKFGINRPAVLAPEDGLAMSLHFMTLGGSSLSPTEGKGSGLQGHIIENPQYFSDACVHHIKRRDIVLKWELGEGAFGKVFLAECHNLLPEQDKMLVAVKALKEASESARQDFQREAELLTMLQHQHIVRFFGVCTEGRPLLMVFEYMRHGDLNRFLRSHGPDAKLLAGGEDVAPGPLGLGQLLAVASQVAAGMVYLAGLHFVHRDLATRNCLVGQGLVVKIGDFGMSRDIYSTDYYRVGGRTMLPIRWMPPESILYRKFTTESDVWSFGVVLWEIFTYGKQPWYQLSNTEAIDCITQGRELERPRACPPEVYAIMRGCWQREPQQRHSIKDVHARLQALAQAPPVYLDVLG

With `CC(C)[C@H](CO)Nc1nc(Nc2cc(N)cc(Cl)c2)c2ncn(C(C)C)c2n1`, the residual activity in test [1] worked out at 62%; in test [2] it was 10%; in [3], 84%; in test [4], 48%; in test [5], 76%; in test [6], 85%. The residual activity turned out to be 70% in test [7]; 95% in test [8]; 73% in test [9]; 86% in test [10]; 66% in [11]; 90% in test [12]. Moreover, the residual activity in test [13] stood at 61%; in test [14], 13%; in [15] it was 100%; in [16], 52%; in [17], 5%; in [18] it was 0%.
Turning to `O=C1NC(=O)C(c2cn(CCCO)c3ncccc23)=C1c1cnccn1`, the residual activity in [1] was determined as 81%; in test [2] it was 84%; in [3], 72%; in test [4], 82%; in [8], 98%; in test [9], 82%. For the same molecule, the residual activity in test [10] came to 97%; in test [11], 84%; in [12], 59%; in test [13], 91%; in [14], 73%; in test [15], 95%. The residual activity in [16] came out at 94%; in test [17], 80%; in test [18], 64%; in [19], 87%.
Consider `COc1ccc(CNC(=O)Nc2ncc([N+](=O)[O-])s2)cc1`, for which the residual activity in test [1] turned out to be 68%; in [2], 67%; in test [3], 51%; in test [4], 66%; in [9] it was 74%; in test [13], 102%.
With `CC(C)(C)n1nc(Cc2cccc3ccccc23)c2c(N)ncnc21`, the residual activity stood at 121% in test [1]; 76% in [2]; 91% in test [3]; 82% in test [4]; 78% in test [20]; 97% in test [5]. Besides, the residual activity came to 108% in [6]; 105% in test [7]; 104% in [8]; 97% in [9]; 96% in test [10]; 90% in test [11]. Also, the residual activity is 53% in test [13]; 10% in [14]; 71% in test [15]; 28% in test [16]; 80% in [17]; 17% in test [18]. The residual activity in test [19] was 45%.
On to `NCCNc1ncc(C(N)=O)c(Nc2cccc(C(F)(F)F)c2)n1`, for which the residual activity turned out to be 107% in test [1]; 75% in [2]; 71% in test [3]; 80% in [4]; 106% in [6]; 78% in test [7]. For the same molecule, the residual activity is 56% in [10]; 10% in test [11]; 100% in test [15]; 49% in [16]; 47% in test [19].
Regarding `O=C1NC(=O)c2c1c1c3ccccc3[nH]c1n1cncc21`, the residual activity was determined as 72% in [1]; 55% in [2]; 36% in test [3]; 34% in test [4]; 77% in test [20]; 63% in [5]. For the same molecule, the residual activity in [6] turned out to be 77%; in [7] it was 86%; in [8], 74%; in test [9] it was 58%; in test [12], 85%; in test [13], 70%. Moreover, the residual activity in test [14] stood at 65%; in test [15] it was 98%; in [16], 79%; in [17], 21%; in test [18] it was 9%; in test [19] it was 48%.
For the molecule `O=c1cc(N2CCOCC2)oc2c1ccc1ccccc12`, the residual activity in test [1] was 100%; in [2], 87%; in test [3] it was 98%; in test [4], 75%; in test [20], 79%; in test [5], 84%. Moreover, the residual activity in test [7] is 79%; in test [8], 101%; in test [9] it was 92%; in test [10], 101%; in test [11], 82%; in [12] it was 78%. Also, the residual activity in [13] was 93%; in test [14] it was 96%; in test [15] it was 81%; in [16], 97%; in test [17], 106%.
